Compounds without any hit were thinned out: in the full panel of roughly 79,000, 15% have a hit. A number with no mark means an inactive call. Activity calls are given as the source filed them. Rule as the data show it: active = growth inhibition above about 70%; inactive = the rest.

Assay [1] in a line: NCI Yeast Anticancer Drug Screen. Data for the rad50 strain (AID 155).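 Also: 0% = growth of vehicle-only cultures of the same strain.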 The following applies: S. cerevisiae rad50 strain growth inhibition, active compounds read high; at 50.0 µM unless noted. In short, it runs like this: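 Yeast carrying a defined DNA repair defect were exposed to test compounds, and growth was compared with vehicle-treated controls to give percent inhibition.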
Assay [2] can be described thus: NCI Yeast Anticancer Drug Screen. Data for the mec2-1 strain (AID 157). The following applies: S. cerevisiae mec2-1 strain, active compounds read high; at 50.0 µM unless noted. In short, it runs like this: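 mec2-1 yeast strain, carrying an alteration in DNA damage repair or cell cycle control, was exposed to compounds; growth inhibition was measured relative to vehicle-treated controls.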

Assay [3] is described as follows: NCI Yeast Anticancer Drug Screen. Data for the sgs1 mgt1 strain (AID 161).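 Also: 0% = growth of cultures given vehicle only.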 The note with it: S. cerevisiae sgs1 mgt1 strain, active compounds read high; at 50.0 µM unless noted. In a few lines: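 Growth of a repair-deficient yeast mutant was monitored after compound treatment and expressed as inhibition relative to vehicle-treated cultures.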
The nature of assay [4]: NCI Yeast Anticancer Drug Screen. Data for the cln2 rad14 strain (AID 165).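 Also: 0% = growth equal to vehicle treated cultures.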 The note with it: S. cerevisiae cln2 rad14 strain, active compounds read high; at 50.0 µM unless noted. In short, it runs like this:
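Yeast carrying cln2 and rad14 alterations (cell cycle control and DNA damage repair) were exposed to compounds. Growth inhibition was measured against vehicle-treated controls.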

Assay [5] can be described thus: NCI Yeast Anticancer Drug Screen. Data for the bub3 strain (AID 167). The following applies: S. cerevisiae bub3 mutant strain, active compounds read high; at 50.0 µM unless noted. In a few lines:
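Compounds were applied to a genetically altered yeast strain carrying a cell-cycle control defect. Growth inhibition was scored against vehicle-treated controls.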

A short description of assay [6]: NCI Yeast Anticancer Drug Screen. Data for the mlh1 rad18 strain (AID 175). The following applies: S. cerevisiae mlh1 rad18 strain growth inhibition, active compounds read high; at 50.0 µM unless noted. In a few lines: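 Growth inhibition of the yeast strain was measured after compound exposure and expressed relative to vehicle-treated controls. The strain carries defined defects in DNA damage repair.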

With `COC(=O)NC1C(OC(C)=O)C(OC(C)=O)C(COC(C)=O)OC1n1ccc(NC(C)=O)nc1=O` (stereo unspecified), the growth inhibition in assay [1] was 8.65%; in assay [2] it was 1.4%; in assay [3], 5.9%; in assay [4], 18.6%; in assay [5], 0.15%; in assay [6], 5.1%.
As to `COc1cc2c(cc1OC)C(c1c(-c3c(Cl)cccc3Cl)noc1C)=NCC2`, the growth inhibition in assay [1] was -3.8%; in assay [2], -14.9%; in assay [3], -11.8%; in assay [4], 19.8%; in assay [5], 3.2%; in assay [6], -4.25%.
`CN(C)c1ccc(S(=O)(=O)OC2C(C3COC(C)(C)O3)OC3OC(C)(C)OC32)cc1` (stereo unspecified): the growth inhibition is -8.5% in assay [1]; 0.75% in assay [2]; -8.7% in assay [3]; -16.2% in assay [4]; 3.25% in assay [5]; 4.7% in assay [6].
On to `COc1ccc2c(c1)[n+](=O)c(C(=O)CC(=O)C(=O)Nc1cccc(C)c1C)c(C)n2[O-]`, for which the growth inhibition is 2.35% in assay [1]; 13.3% in assay [2]; -9.55% in assay [3]; 9.45% in assay [4]; 5.3% in assay [5]; 14.8% in assay [6].
For `Cc1nn(C(=O)c2ccc(Cl)cc2)c2c1C(c1ccc([N+](=O)[O-])cc1)SC(N)=N2` (stereo unspecified), the growth inhibition in assay [1] was -14.8%; in assay [2], 7.4%; in assay [3] it was 16.4%; in assay [4] it was -16.8%; in assay [5], -16.1%; in assay [6] it was -4.1%.
As for `COC(=O)C(Br)C(CCCN1C(=O)c2ccccc2C1=O)OC` (stereo unspecified), the growth inhibition in assay [1] was 27.5%; in assay [2] it was 7.55%; in assay [3], 45.9%; in assay [4] it was 8.5%; in assay [5], 39.9%; in assay [6], 19.1%.
For `COc1ccc(C2(OC)Oc3cc(OC)ccc3-c3nc4ccccc4nc32)cc1` (stereo unspecified), the growth inhibition in assay [1] was 23.4%; in assay [2], 1.25%; in assay [3], -4.15%; in assay [4], 11.6%; in assay [5], 4.3%; in assay [6], 0.4%.
Consider `Cc1cc(=O)[nH]c(N/N=C/C=C/c2ccccc2)n1`, for which the growth inhibition in assay [1] was -35.4%; in assay [2], -25.7%; in assay [3], -17.1%; in assay [4], -15.8%; in assay [5], -15.8%; in assay [6], -25.9%.
For the compound `COc1cc2c(cc1OC)NC(=O)NC(Cc1ccc3c(c1)OCO3)CC2` (stereo unspecified), the growth inhibition in assay [1] was 20.6%; in assay [2], 10.8%; in assay [3], 13.8%; in assay [4], -47%; in assay [5] it was 22.3%; in assay [6], 27.3%.
On to `CN1C(=O)CCC1c1nc2ccccc2[nH]1` (stereo unspecified), for which the growth inhibition in assay [1] was 0.15%; in assay [2], 9.95%; in assay [3], -3.05%; in assay [4] it was -17.9%; in assay [5], 6.45%; in assay [6], 20.4%.
For `CCc1c(C)[nH]c2ccc([N+](=O)[O-])cc12`, the growth inhibition in assay [1] was 18.2%; in assay [2] it was 3.25%; in assay [3] it was 6.7%; in assay [4], 19.9%; in assay [5] it was 23.2%; in assay [6], 26.4%.
Take `C=C1C(=O)OC2CC(C)C(/C=C/C(C)=O)=CCC12` (stereo unspecified): the growth inhibition in assay [1] was -7.45%; in assay [2], -7.6%; in assay [3], -19.9%; in assay [4], -12.5%; in assay [5] it was -43%; in assay [6], -99.8%.
With `CCC1([N+](=O)[O-])COC(CCc2ccccc2)OC1` (stereo unspecified), the growth inhibition in assay [1] was 6.3%; in assay [2], -20.9%; in assay [3] it was 10.8%; in assay [4], -30.1%; in assay [5], -0.25%; in assay [6] it was -19.9%.
As for `CN(C)C(=S)/N=c1\ssc(=S)n1Cc1ccccn1`, the growth inhibition in assay [1] was 3.05%; in assay [2], -11.9%; in assay [3], 1.8%; in assay [4], 22.1%; in assay [5], -9.55%; in assay [6], -10.9%.
On to `NC1=CNC(=O)C1`, for which the growth inhibition in assay [1] was 1.65%; in assay [2], 1.45%; in assay [3] it was -3.05%; in assay [4], -1.65%; in assay [5], 14.1%; in assay [6], -7.4%.
Take `NC1CCC[C@@H](O)[C@H]1O` (stereo partly specified): the growth inhibition in assay [1] is -4.9%; in assay [2], 22.9%; in assay [3], 8.7%; in assay [4], -7.1%; in assay [5], 9.6%; in assay [6], -0.55%.
As for `Clc1ccc(C(=Nc2ccccc2)C(Nc2ccccc2)c2ccc(Cl)cc2)cc1` (stereo unspecified), the growth inhibition is 4.75% in assay [1]; -5.15% in assay [2]; 17.8% in assay [3]; 8.75% in assay [4]; 3.8% in assay [5]; 19.4% in assay [6].
As to `CCCCCCC(=O)OCC(=O)c1ccc(Br)cc1`, the growth inhibition was 2.85% in assay [1]; 28.2% in assay [2]; 15.2% in assay [3]; -115% in assay [4]; 22.2% in assay [5]; 15% in assay [6].
With `CC(=O)OCCOc1ccc2c(c1)OCO2`, the growth inhibition is 3.2% in assay [1]; -1.2% in assay [2]; 4.95% in assay [3]; -23.6% in assay [4]; -1.75% in assay [5]; 30.7% in assay [6].
For the compound `CCOC(=O)C1=C(C)NC(c2ccco2)=C(C#N)C1c1cccc([N+](=O)[O-])c1` (stereo unspecified), the growth inhibition is 59.8% in assay [1]; 33.4% in assay [2]; 66% in assay [3]; 68.7% in assay [4]; 63.6% in assay [5]; 70.8% (active) in assay [6].
`CC(C)(C)C(=O)NC(OC(NC(=O)C(C)(C)C)C(=O)C(C)(C)C)C(=O)C(C)(C)C` (stereo unspecified): the growth inhibition in assay [1] is 4.05%; in assay [2], 6.25%; in assay [3], -21.4%; in assay [4], -0.6%; in assay [5], -0.1%; in assay [6], 21%.

(Values after PubChem BioAssay (NCI).)
